Measurements from PubChem BioAssay (NCATS).
Activity calls are given as the source filed them. Calls come from the whole dose curve; as a rule, active = well fitted inhibition curve with a large enough effect; inconclusive = small, poorly fitted or top-dose-only effect; inactive = flat fitted curve, though single readings scatter. *1 amine or outer side, *2 acyl side, *3 side chain or, on linkers, in order; H or OH if unused. Where a SMILES comes first, the peptide text is derived from it. Bridges are numbered along the chain shown (N, C = ends). [ ]: non-standard residue; d: D form. The star is where a group is joined. pTerphenylCO(4''-OnC5H11) = CCCCCOc1ccc(-c2ccc(-c3ccc(C(=O)*)cc3)cc2)cc1; Orn(4R-OH,5R-OH) = O=C([C@H](C[C@@H](O)[C@@H](O)N[*:3])N[*:1])[*:2]; hTyr(3S-OH,4S-OH) = N[C@H](C(=O)O)[C@H](O)[C@@H](O)c1ccc(O)cc1; Pro(3S-OH,4S-Me) = C[C@H]1CN[C@H](C(=O)O)[C@H]1O; Hyp = O=C(O)[C@@H]1C[C@@H](O)CN1

Test system: Nanoluciferase (engineered Oplophorus gracilirostris luciferase)
Test: Primary Nanoluciferase (NLuc) qHTS assay for identification of artifact compounds. (AID 1845222);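 note: NLuc secreted into diluted conditioned medium of S16 cells; 0% = DMSO and -100% = no enzyme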
Settings: NLuc-conditioned medium, Nano-Glo luminescence, 5 min; series mostly up to 54.1 µM; activity, negative = inhibition: at the top concentration
How it was run: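 NLuc from S16 cell medium (1:55) plus test compounds, 15 min, room temperature. Luminescence after Nano-Glo (1:100) addition, 5 min.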

SMILES	activity, negative = inhibition
C=C1CCC[C@]2(C)CC/C(=C(/CO)C(=O)OC)C[C@@H]12	2.08% (inactive)
CC(C)C[C@@H]1NC(=O)[C@@H]2C[C@@]34C[C@@H]5[C@@]6(C)CCCC(C)(C)C6CC[C@@]5(C)N(c5ccccc53)[C@H]4N2C1=O (stereo partly specified)	4.86% [at 25.7 µM] (inactive)
COc1cc(F)c(F)c(Nc2ccc(I)cc2F)c1NS(=O)(=O)C1(CC(O)CO)CC1 (stereo unspecified)	1.71% (inactive)
CCC1C(=O)N(C)c2cnc(Nc3ccc(C(=O)NC4CCN(C)CC4)cc3OC)nc2N1C1CCCC1 (stereo unspecified)	-0.488% (inactive)
N#Cc1ccc(Nc2nc(-c3ccc(O)cc3O)cs2)cc1C(F)(F)F	-10.8% (inactive)
C=C(NC(=O)C(=C)NC(=O)c1csc(C2=NC3c4csc(n4)C4NC(=O)c5csc(n5)C(C(C)(O)C(C)O)NC(=O)C5CSC(=N5)/C(=C/C)NC(=O)C(C(C)O)NC(=O)c5csc(n5)C3(CC2)NC(=O)C(C)NC(=O)C(=C)NC(=O)C(C)NC(=O)C(C(C)CC)NC2C=Cc3c(C(C)O)cc(nc3C2O)C(=O)OC4C)n1)C(N)=O (stereo unspecified)	0% (inactive)
CN(C)C(CCOc1cccc2ccccc12)c1ccccc1 (stereo unspecified)	0% (inactive)
CN1CCC(c2cn(C)c3ccc(OS(=O)(=O)c4c(F)cccc4F)cc23)CC1	2.83% (inactive)
CC[C@H]1OC(=O)[C@H](C)[C@@H](O[C@H]2C[C@@](C)(OC)[C@@H](O)[C@H](C)O2)[C@H](C)[C@@H](O[C@H]2O[C@H](C)C[C@H](N(C)C)[C@H]2O)[C@](C)(O)C[C@@H](C)C(=O)[C@H](C)[C@@H](O)[C@]1(C)O	0.963% [at 25.7 µM] (inactive)
COc1ccc2[nH]c(=O)c3c(c2c1)OC(C)(C)C=C3	-4.83% (inactive)
CC(C)(C)Oc1ccc(OCC2Cc3ccccc3CN2C(=O)c2cccc3ccccc23)cc1 (stereo unspecified)	2.35% (inactive)
Cn1ncc(Cl)c1-c1cc(C(=O)N[C@H](CN)Cc2ccc(F)c(F)c2)oc1Cl	0.671% (inactive)
C=C1/C(=C/C=C2\CCC[C@]3(C)[C@@H]([C@H](C)/C=C/[C@H](O)C4CC4)CC[C@@H]23)C[C@@H](O)C[C@@H]1O	0.692% (inactive)
Cc1c(Cl)cccc1S(=O)(=O)Nc1nc(NCCc2ccccc2)nc2c1CN(Cc1ccccc1)CC2	0.903% (inactive)
O=c1cc(NCCCN[C@@H]2CCOc3c(Br)cc(Br)cc32)[nH]c2ccsc12	-1.82% (inactive)
COCC(c1ccc(C(F)(F)F)cc1)N1CCN(C2(C)CCN(C(=O)c3c(C)ncnc3C)CC2)CC1C (stereo unspecified)	0% (inactive)
Cc1cc(-c2cnc(N)c3c(-c4ccc5scnc5c4)csc23)n(C)n1	-7.87% (inactive)
Cc1cc2c(F)c(Oc3ncnn4cc(OCC(C)OC(=O)C(C)N)c(C)c34)ccc2[nH]1 (stereo unspecified)	0% (inactive)
C=C1/C(=C/C=C2\CCC[C@@]3(C)C2CCC3[C@H](C)/C=C/[C@@H](O)C2CC2)C[C@@H](O)C[C@@H]1O (stereo partly specified)	0.0667% (inactive)
CCC/C=C/c1cc2c(C=O)c(O)c(CC=C(C)C)cc2o1	-4.69% (inactive)
COc1cc(/C=C/C(=O)NCCn2c(C(F)(F)F)cc3ccccc32)cc(OC)c1OC	-4.17% (inactive)
CCN(CC)CCCS(=O)(=O)N[C@H](CCc1ccccc1)c1nc(Cc2ccc(Br)cc2)no1	2.98% (inactive)
NC(=O)c1cnc(N[C@@H]2CCCC[C@H]2N)nc1Nc1cccc(-n2nccn2)c1	0% (inactive)
CC#CCn1c(N2CCCC(N)C2)nc2c1c(=O)n(Cc1nc(C)c3ccccc3n1)c(=O)n2C (stereo unspecified)	4.56% (inactive)
CCCCCOc1ccc(-c2ccc(-c3ccc(C(=O)N[C@H]4C[C@@H](O)[C@@H](O)NC(=O)[C@@H]5[C@@H](O)[C@@H](C)CN5C(=O)[C@H]([C@@H](C)O)NC(=O)[C@H]([C@H](O)[C@@H](O)c5ccc(O)cc5)NC(=O)[C@@H]5C[C@@H](O)CN5C(=O)[C@H]([C@@H](C)O)NC4=O)cc3)cc2)cc1 ({pTerphenylCO(4''-OnC5H11)}-[Orn(4R-OH,5R-OH)]T[Hyp][hTyr(3S-OH,4S-OH)]T[Pro(3S-OH,4S-Me)]; lactam 1-C)	0.673% [at 25.7 µM] (inactive)
C=CC(C)(O)CC[C@@H]1[C@@]2(C)CCCC(C)(C)C2CC[C@@]1(C)O (stereo partly specified)	3.47% (inactive)
